Experimental findings from PubChem BioAssay AID588675 (Johns Hopkins Ion Channel Center, 2011) are described below.

Molecules are shown by their SMILES. Out of some 310,000 compounds screened, about 1,900 (0.61%) were called active.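 Rule for the calls: active = plate-corrected calcium response at least 3 library SD above typical, normal starting fluorescence, not activating the receptor alone; inactive = the rest.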 The full list was thinned out, with actives kept by preference.

Mas-related G-protein coupled receptor member X1 (Homo sapiens), sequence (Q96LB2 whole entry, looked up): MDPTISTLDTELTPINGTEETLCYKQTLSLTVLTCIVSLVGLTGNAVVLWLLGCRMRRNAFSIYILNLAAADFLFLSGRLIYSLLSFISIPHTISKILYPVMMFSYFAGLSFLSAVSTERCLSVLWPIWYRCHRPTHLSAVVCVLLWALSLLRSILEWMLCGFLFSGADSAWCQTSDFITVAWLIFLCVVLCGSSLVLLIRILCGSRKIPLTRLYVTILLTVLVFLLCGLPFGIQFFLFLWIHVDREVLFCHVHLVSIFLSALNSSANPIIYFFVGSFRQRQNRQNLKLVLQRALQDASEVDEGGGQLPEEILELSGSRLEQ

The assay has as its target Mas-related G-protein coupled receptor member X1 (Homo sapiens) (UniProt Q96LB2). Briefly: allosteric enhancers of human MrgX1 signaling – HEK293 cells, Fluo-4 calcium flux, primary screen (AID 588675).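 For B-score: peak minus trough fluorescence over baseline measured at the second addition.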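 Note: compound read alongside a low EC10 to EC30 dose of BAM8-22 agonist.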 The conditions noted are these: MrgX1-HEK293, Fluo-4 calcium flux, FDSS, at 10 µM; active compounds read high.
`Cc1ccc(CNS(=O)(=O)c2ccc3c(c2)N(C)CCO3)cc1`: the B-score result is “inactive”.
Regarding `CCN1CCCC1CNC(=O)c1cc2cc(OC)c(OC)cc2[nH]1` (stereo not given), the B-score entry is “inactive”.
The same measure for `Cc1ccc(C)c(N2CCN(S(=O)(=O)c3c(C)[nH]c(C)c3C(=O)N3CCCC3)CC2)c1`: “inactive”.
The same measure for `COc1ccc(Cl)cc1NC(=O)CN(C)C(=O)c1cc(-c2cccs2)nn1-c1ccccc1`: “inactive”; for `Cc1ccc2c(=O)oc(N(C)C)nc2c1`: “inactive”; for `Cc1cc(NC(=O)CS(=O)(=O)c2cn(C)c3ccccc23)no1`: “inactive”.
For `O=C(Nc1cccc(Cl)c1)c1cncn1-c1ccc(F)cc1` the value was 12.5 (active); for `CC(=O)N/N=C/c1cc2c(cc1[N+](=O)[O-])OCO2`, “inactive”; for `Cc1ccc2c(c1)c1ncn(Cc3ccc(F)cc3)c(=O)c1n2C`, “inactive”.
Regarding `CCCCCCSc1ccc([C@@H]2[C@@H]3C(=O)N(CC)C(=O)[C@@H]3[C@]3(C(=O)OC)CCCCN23)cc1OC`, the B-score entry was “inactive”.
For `CN1CCN(CCC(=O)N/N=C/C=C2\N(C)c3ccccc3C2(C)C)CC1`, the B-score result is “inactive”.
In the case of `Cc1oc(-c2ccccc2F)nc1CS(=O)CC(=O)NCCN1CCCCC1C` (stereo not given), the B-score result was “inactive”.
As to `CSc1cccc(NC(=O)C2CCCN2S(=O)(=O)c2ccc3c(c2)CCC(=O)N3)c1` (stereo not given), the B-score result was “inactive”.
The same measure for `CCCCOc1ccc(N(CC(=O)NC(C)C)C(=O)CCC(=O)Nc2ccccn2)cc1`: “inactive”; for `Cc1csc(=Nc2ccccc2)n1CCO`: “inactive”.
For `O=C(CCc1[nH]c2ccccc2c1Sc1ccccc1)N(CCO)CCO` the value was “inactive”; for `COc1ccc(C(=O)N2CC3(C)CC2CC(C)(C)C3)cc1OC` (stereo not given), “inactive”; for `Cc1ccc(-c2nn(C(C)(C)C)c3ncnc(N)c23)cc1`, “inactive”.
For `Brc1ccccc1C1Nc2cccc3cccc(c23)N1` the value was 11.9 (active); for `CCOCc1nnc(NC(=O)CCS(=O)(=O)Cc2ccccc2)s1`, “inactive”; for `CC(=O)N1c2ccc(S(=O)(=O)N(C)CC(=O)N(C)Cc3ccccc3)cc2CC1C` (stereo not given), “inactive”.
`CCOc1ccccc1Oc1cn[nH]c1-c1ccc(OC)cc1O`: the B-score result was “inactive”.
With `CSc1nc(C)nc2c1c(=O)n(C)c(=O)n2C`, the B-score entry was “inactive”.
On to `O=C(O)C1=CCCN(CCON=C(c2ccccc2)c2ccccc2)C1`, for which the B-score result was “inactive”.
As for `CCC1(CC)Cc2ccccc2-c2nc3ccccc3c(=O)n21`, the B-score result is “inactive”.
For the molecule `Cc1cc(/C=C2/C(=N)N3C(=NC2=O)SN=C3S(C)(=O)=O)c(C)n1-c1ccccc1`, the B-score was 11.8 (active).
For `CCOC(=O)C1(Cc2ccccc2C)CCCN(S(C)(=O)=O)C1` (stereo not given) the value was “inactive”; for `CN(C)S(=O)(=O)Oc1ccccc1C(=O)Nc1ccccc1Cl`, “inactive”.
Take `COc1ccc(Cc2nc(-c3ccccn3)no2)cc1OC`: the B-score is 8.9 (active).
For `COc1ccc(-c2cc(C(=O)Nc3ccccc3O)c3ccccc3n2)cc1` the value was “inactive”; for `Cc1ccc2c(c1)c1ncn(CCC3=CCCCC3)c(=O)c1n2C`, “inactive”; for `CCOc1cc(C(=O)Nc2ccc(S(=O)(=O)Nc3cnc4ccccc4n3)cc2)cc(OCC)c1OCC`, “inactive”.
For `CS(=O)(=O)C1=NN2C(=N)/C(=C\c3ccc(OCCOc4ccccc4)cc3)C(=O)N=C2S1` the value was “inactive”.
The same measure for `COc1cccc(OC)c1C(=O)OCC(=O)/C(C#N)=C(\C)N`: “inactive”; for `Oc1c(Br)cc(/C=N/NC(=S)NCC2CCCO2)cc1Br` (stereo not given): 6.64 (active); for `CC(=O)N1N=C(c2ccccc2)OC1c1cccnc1` (stereo not given): “inactive”.
Turning to `O=C(c1noc2c1CCCC2)N1CCc2ccccc2C1`, the B-score entry was “inactive”.
With `CC(C)CC(=O)N/C(N)=N/c1nc2ccccc2s1`, the B-score was 12.9 (active).
Regarding `O=C(C[C@H]1C(=O)N(c2ccc(F)c(F)c2)C[C@@H]1Cc1ccccc1)Nc1ccccc1`, the B-score entry was “inactive”.
For `Cc1coc2cc3oc(=O)c(CCC(=O)O)c(C)c3cc12` the value was “inactive”.
With `Cc1ccc(S(=O)(=O)N2[C@@H](c3ccccc3F)C(C(=O)O)=CC[C@H]2c2ccc(Cl)cc2)cc1`, the B-score is 15.6 (active).
The same measure for `O=C(NCc1ccccc1Cl)c1ccc2c(=O)n(CC3CCCO3)c(=S)[nH]c2c1` (stereo not given): “inactive”; for `COc1ccc(NC(=O)C2C3C=CC(C3)C2C(=O)NCc2ccccn2)c(OC)c1` (stereo not given): “inactive”.
For `CNC(=O)c1sc(Nc2ccc(OCc3ccccc3)cc2)nc1C` the value was “inactive”; for `COc1cccc(NC(=O)CSc2nnc(Cc3ccc(OC)c(OC)c3)o2)c1`, 10.7 (active); for `COc1ccc(C/C(C)=N/NC(=O)c2ccncc2)cc1`, “inactive”.
The same measure for `CCC(C)NC(=O)c1ccc(N2CCC3(CC2)OCCO3)c([N+](=O)[O-])c1` (stereo not given): “inactive”; for `CC1=C(C(N)=O)C(c2ccc(Br)cc2)n2ncnc2N1` (stereo not given): “inactive”.
Regarding `COc1cc(C2/C(=C(\O)c3ccc4c(c3)CC(C)O4)C(=O)C(=O)N2Cc2ccco2)ccc1O` (stereo not given), the B-score result was “inactive”.
For `Cc1occc1C(=O)Nc1nnc(C2CCCCC2)s1`, the B-score entry was “inactive”.
The same measure for `COCCNC(=O)C1CCN(S(=O)(=O)c2ccc3c(c2)OCCO3)CC1`: 24.9 (active); for `CCOc1cccc(NC(=O)CC#N)c1`: “inactive”.
Turning to `O=C(C[n+]1cc(Br)cc2ccccc21)c1ccc(F)cc1`, the B-score was 9.24 (active).
The same measure for `Cc1nc(-c2ccccc2)cn2c1nc1ccccc12`: “inactive”.
For `O=C(ON=C1CCN(S(=O)(=O)c2ccccc2)CC1)c1ccc(Cl)cc1` the value was “inactive”.
With `S=C(NCC1CCCO1)N1CCN(c2ccc(Cl)c(Cl)c2)CC1` (stereo not given), the B-score entry was “inactive”.
For `O=C(Nc1nc2c(F)cc(F)cc2s1)C1COc2ccccc2O1` (stereo not given) the value was 9.52 (active).
In the case of `CCOC(=O)c1cn(Cc2cccc(C)c2)nn1`, the B-score entry was “inactive”.
The same measure for `O=C1C(Cc2ccc(O)cc2)NC(=S)N1Cc1ccccc1` (stereo not given): 9.49 (active).
On to `O=C(Nc1ccc(F)cc1)c1cc2c(s1)CCCC2`, for which the B-score entry was “inactive”.
On to `CN(CC(=O)Nc1cccc(F)c1)C(=O)C1CC(=O)N(CCc2ccccc2)C1` (stereo not given), for which the B-score result is “inactive”.
On to `CC(Oc1ccc2ccccc2c1)C(=O)NNC(=S)NC(=O)c1ccco1` (stereo not given), for which the B-score result is “inactive”.
`Clc1ccc(Nc2ncnc3c2nnn3Cc2ccccc2)cc1`: the B-score result is “inactive”.
For the molecule `COc1ccc(CCNC(=S)NC(=O)/C=C/c2ccc(C)cc2)cc1OC`, the B-score entry is “inactive”.
`COc1ccc(-c2nc3cc([N+](=O)[O-])ccc3o2)cc1OC`: the B-score was 11 (active).
For `CC(=O)N1c2ccc(S(=O)(=O)N3CCCC(C(=O)Nc4cccc(F)c4)C3)cc2CC1C` (stereo not given) the value was “inactive”; for `COc1ccc(-c2cn[nH]c2-c2ccc(OC)cc2)cc1`, “inactive”.
With `COc1cccc(NS(=O)(=O)c2ccc(-c3coc(C)n3)cc2)c1`, the B-score entry was “inactive”.
`CC1(C)CC(=O)C2=C(C1)N=C1SCCC(=O)N1C2c1ccc(C(F)(F)F)cc1` (stereo not given): the B-score result was “inactive”.
As for `O=[N+]([O-])C(=c1ccc2c(c1)N1C3=C(CCCC3)CC3CCCCC31N=2)[N+](=O)[O-]` (stereo not given), the B-score result was “inactive”.
